Assay results reported in PubChem BioAssay (EPA / NIEHS).
Activity calls are given as the source filed them. How the source made its calls: active means hit-call score of the fitted dose curve at least 0.9, where 1 is the maximum; inactive means score below 0.9.

biological target: Transcriptional activator Myb (Homo sapiens) (UniProt P10242); assay: ATG_Myb_CIS: Attagene CIS-FACTORIAL HepG2 Assay for human Myeloblastosis (Myb) Proto-Oncogene Transcription Factor (AID 2282986); settings: HepG2 Attagene CIS-FACTORIAL Myb reporter transcription; actives raise or lower the signal
Sequence (P10242 whole entry, looked up): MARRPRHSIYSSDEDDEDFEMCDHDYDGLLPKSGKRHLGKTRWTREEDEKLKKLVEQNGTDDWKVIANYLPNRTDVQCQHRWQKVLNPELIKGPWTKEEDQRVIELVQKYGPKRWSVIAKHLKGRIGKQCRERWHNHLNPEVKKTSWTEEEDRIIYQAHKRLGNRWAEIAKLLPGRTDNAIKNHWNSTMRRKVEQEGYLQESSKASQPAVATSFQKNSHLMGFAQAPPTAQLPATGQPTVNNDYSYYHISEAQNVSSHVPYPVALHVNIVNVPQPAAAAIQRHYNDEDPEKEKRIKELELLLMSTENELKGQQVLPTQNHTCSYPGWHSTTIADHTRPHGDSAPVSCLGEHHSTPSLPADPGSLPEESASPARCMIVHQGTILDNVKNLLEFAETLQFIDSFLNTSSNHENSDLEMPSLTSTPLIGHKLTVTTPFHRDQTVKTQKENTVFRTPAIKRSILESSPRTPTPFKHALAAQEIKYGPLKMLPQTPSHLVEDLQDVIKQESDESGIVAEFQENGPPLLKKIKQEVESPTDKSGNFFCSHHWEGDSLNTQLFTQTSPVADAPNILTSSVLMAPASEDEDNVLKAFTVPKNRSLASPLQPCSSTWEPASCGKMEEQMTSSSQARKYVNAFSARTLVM
Description: ATG_CIS is a cell-based, multiplexed-readout assay that uses HepG2, a human liver cell line, with measurements taken at 24 hours after chemical dosing in a 24-well plate.ATG_Myb_CIS is one of 52 assay component(s) measured or calculated from the ATG_CIS assay. It is designed to make measurements of mRNA induction, a form of inducible reporter, as detected with fluorescence intensity signals by Reverse transcription polymerase chain reaction (RT-PCR) and Capillary electrophoresis technology.Data from the assay component ATG_Myb_CIS was analyzed into 1 assay endpoint. This assay endpoint, ATG_Myb_CIS, was analyzed with bidirectional fitting relative to DMSO as the negative control and baseline of activity. Using a type of inducible reporter, measures of mRNA for gain or loss-of-signal activity can be used to understand the reporter gene at the transcription factor-level as they relate to the gene MYB. Furthermore, this assay endpoint can be referred to as a primary readout, because this assay has produced multiple assay endpoints where this one serves a reporter gene function. To generalize the intended target to other relatable targets, this assay endpoint is annotated to the dna binding intended target family, where the subfamily is MYB proteins.
Human liver HepG2 cells are transiently transfected with multiple reporter transcription units (MRTUs) in 6-well plates using FuGene 6 reagent (Roche; 3 ml FuGene/1 mg DNA). The MRTU constructs are regulated by a cis-regulating element (promoter). […] A major difference between the CIS and TRANS system is that in CIS activities of endogenous TFs are measured, whereas the TRANS assay evaluates changes in activities of exogenous, chimeric NR-Gal4 proteins. […] At the end of 24 hour incubation, total RNA was isolated using TriZol reagent (Invitrogen). The isolated RNA is then reverse-transcribed using oligo(dT) primer and Mo-MLV reverse transcriptase (Invitrogen) with DNAse I (Ambion) treatment for 30 min. The one-tenth of the produced cDNA was amplified by PCR using Taq DNA polymerase (Invitrogen) and two reporter sequence-specific primers. The PCR products were fluorescently labeled by primer extension with 6-arboxyfluorescein (6-FAM) 5'-labeled reporter sequence-specific primer (2 min at 95 C, 20 s at 68 C and 10 min at 72 C) and these products were digested with 5U of HpaI (New England Biolabs) for 2h at 37 C. The fragments were purified using Qiaquick PCR columns (Qiagen), analyzed on an ABI 3130xL genetic analyzer (Applied Biosystems) with peak positions identified by using a set of X-rhodamine (ROX)-labeled MapMarker1000 molecular weight standards (BioVentures). The raw capillary electrophoresis data was processed using Attagraph software (Attagene).

SMILES | outcome | AC50
O=c1n(CC2CO2)c(=O)n(CC2CO2)c(=O)n1CC1CO1 (stereo not given) | inactive | 
CCOCCOCCOCCO | inactive | 
Nc1cccc(N)c1 | inactive | 
O=C(NS(=O)(=O)/C=C/c1ccccc1)c1ccc(F)cc1Cl | inactive | 
Cc1[nH]cnc1C[C@H]1CCc2c(C)c3ccccc3n2C1=O | inactive | 
Fc1ccccc1[C@@H](F)COC1CCC(Nc2ncnc3[nH]ncc23)CC1 (stereo not given in full) | inactive | 
COc1cccc(-c2ccc(/C=C\CN3CCCCCC3)cc2Cl)c1 | inactive | 
CCOc1cccc(-n2cc(C(=O)N3CCN(c4cc(C(=O)O)c5ccccc5c4)CC3)nc2-c2ccc(C)cc2)c1 |  | 152 µM (active)
NC(=O)NO | inactive | 
O=C(O)CC(O)C(=O)O (stereo not given) | inactive | 
On1ccccc1=S | inactive | 
Clc1nc(Cl)c(Cl)c(Cl)c1Cl | inactive | 
COCCOc1cc2cc(C(=O)NC3CCN(C(C)C)CC3)n(CC(=O)Nc3ccc(Cl)cn3)c2cn1 | inactive | 
O=C(CCCCCCCCc1cccnc1)N1CCC(C=C(c2ccccc2)c2ccccc2)CC1 |  | 60.2 µM (active)
Cn1c(=O)c2c(ncn2C)n(C)c1=O | inactive | 
CCC(C)(C)C(=O)O[C@H]1C[C@@H](C)C=C2C=C[C@H](C)[C@H](CC[C@@H]3C[C@@H](O)CC(=O)O3)[C@H]21 | inactive | 
O=C(O)c1cccc(Oc2ccccc2)c1 | inactive | 
CCNc1ccccc1 | inactive | 
CCCC(=O)OCC | inactive | 
CC(C)=CCCC(C)=CC=O | inactive | 

SMILES | outcome | AC50
O=C(O)CCN(C1(C(=O)NO)CCCC1)S(=O)(=O)c1ccc(Oc2ccc(F)cc2)cc1 | inactive | 
O=C1CCCCCN1 | inactive | 
O=C(O)c1cc(N=Nc2ccc(S(=O)(=O)Nc3ccccn3)cc2)ccc1O | inactive | 
CC(C)=CCC/C(C)=C\CO | inactive | 
CC(=O)c1ccc2c(c1)[C@H](NC(=O)c1ccc(F)cc1)[C@@H](O)C(C)(C)O2 | inactive | 
CCCCCCCCCCCCc1ccccc1 | inactive | 
CCCCCCCCCCCCCCCO | inactive | 
CC(C)(O)c1coc(S(=O)(=O)NC(=O)Nc2c3c(cc4c2CCC4)CCC3)c1 | inactive | 
CC(C)CC(C)(O)C#CC(C)(O)CC(C)C (stereo not given) | inactive | 
CC(O)CN(CCN(CC(C)O)CC(C)O)CC(C)O (stereo not given) | inactive | 
CCCCC(CC)COC(=O)c1ccc(C(=O)OCC(CC)CCCC)cc1 (stereo not given) | inactive | 
C1N2CN3CN1CN(C2)C3 | inactive | 
O=P(OC(CCl)CCl)(OC(CCl)CCl)OC(CCl)CCl |  | 144 µM (active)
Cn1cnc([N+](=O)[O-])c1Sc1ncnc2nc[nH]c12 | inactive | 
COC(=O)c1ccccc1O | inactive | 
CC[C@H](C)C(=O)O[C@H]1C[C@@H](C)C=C2C=C[C@H](C)[C@H](CC[C@@H]3C[C@@H](O)CC(=O)O3)[C@H]21 | inactive | 
Cc1ccc(S(=O)(=O)O)cc1C | inactive | 
CCOC(=O)CC(CC(=O)OCC)(OC(C)=O)C(=O)OCC | inactive | 
CCCCC(CC)COC(=O)CCCCCCCCC(=O)OCC(CC)CCCC (stereo not given) | inactive | 
CC[C@H]1OC(=O)[C@H](C)[C@@H](O[C@H]2C[C@@](C)(OC)[C@@H](O)[C@H](C)O2)[C@H](C)[C@@H](O[C@@H]2O[C@H](C)C[C@H](N(C)C)[C@H]2O)[C@](C)(O)C[C@@H](C)C(=O)[C@H](C)[C@@H](O)[C@]1(C)O | inactive | 
